This is part of a sample that, as a whole, favours compounds with a hit. Of some 83,000 tested, about 20% had one in any assay.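 Step 1: grow cells in 96-well plates. Step 2: add test compound at a single concentration. Step 3: incubate 48 h. Step 4: record percent growth.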 Unmarked numbers belong to inactive results. Calls of active or inactive are those of the source. The calls were made as follows: active = growth percent below 10; inactive = the rest.

In one experiment the test system is SN12C renal. Kind of experiment: NCI-60 one-dose screen, 48 h (100 = growth as untreated, 0 = no growth, -100 = all killed). The conditions noted are these: 10 µM unless noted.
With `Cc1ccc2c(C3C(C#N)=C(N)Oc4cc5ccccc5cc43)cc(=O)oc2c1` (stereo not drawn), the growth was 46.3%.

As to `Oc1ccc(Cl)cc1Sc1cc(Cl)ccc1O`, the growth is 86.3%.

Turning to `CCc1cccc(-c2ccccc2)c1`, the growth is 99.5%.

For `CCCCNc1cc(C(=O)O)cc(S(N)(=O)=O)c1Oc1ccccc1`, the growth was 97.1%.

In the case of `CC(C)Cn1cnc2c3ccccc3nc(NCn3nc(-c4cc(Cl)cc(Cl)c4Cl)oc3=S)c21`, the growth was 98.5%.

Take `Clc1ccc2c(c1)nnn1c3ncccc3c(Br)c21`: the growth is 91.9%.

Regarding `Cc1ccc(-c2nc3c(N=Nc4ccc(S(N)(=O)=O)cc4)c(N)nn3c(N)c2C#N)cc1`, the growth is 33.2%.

In the case of `O=C(C[n+]1ccccc1Cl)c1ccc2c(c1)CCCC2`, the growth is 101%.

Regarding `COc1ccc(C2CC(c3cc(Cl)c(C)cc3OC)=NN2c2ccc(S(N)(=O)=O)cc2)cc1OC` (stereo not drawn), the growth is 87.4%.

`CCN(CC)c1ccc(C2CC(c3cc(OC)c(OC)c(OC)c3)=NN2)cc1` (stereo not drawn): the growth is 47.2%.

As for `COC(=O)CCCNS(=O)(=O)c1cc(C(=O)Nc2ccc(NC(=O)c3cc(S(=O)(=O)NCCCC(=O)OC)c(O)c(O)c3O)cc2)c(O)c(O)c1O`, the growth is 85.3%.

Turning to `CC(NCCC(c1ccccc1)c1ccccc1)c1ccccc1` (stereo not drawn), the growth is 86.4%.

Consider `CC/C(=C(\CC)c1ccc(OCCN(CC)CC)cc1)c1ccc(OCCN(CC)CC)cc1`, for which the growth was 68.6%.

`Cc1ccc(N(CC2=NCCN2)c2cccc(O)c2)cc1`: the growth is 94.6%.

Regarding `COc1ccc(C[C@H](N)C(=O)N[C@@H]2[C@@H](CO)OC(n3cnc4c(N(C)C)ncnc43)[C@@H]2O)cc1` (stereo partly drawn), the growth is -13.3% (active).

With `CC1=C2C(=C[C@@](C)(CO)[C@@H]2OC(=O)N(C)CCN(C)C(=O)OC(C)(C)C)C(=O)[C@](C)(O)C12CC2`, the growth was 73%.

Take `CC(=O)N1N=C(CCC(=O)c2nc3ccc([N+](=O)[O-])cc3[nH]2)OC1c1ccc(O)cc1` (stereo not drawn): the growth was 109%.

Regarding `CC1CCc2cc(F)cc3c(=O)c(C(=O)O)cn1c23` (stereo not drawn), the growth is 98.2%.

As for `OCCOCC(F)(F)F`, the growth is 116%.

Consider `O=C(O)c1cn(C2CC2)c2cc(N3CCN(C(=O)CSc4nc(NS(=O)(=O)c5ccccc5)cc(=O)[nH]4)CC3)c(F)cc2c1=O`, for which the growth was 98.6%.

Take `c1coc(CSc2ncnc3nc[nH]c23)c1`: the growth was 102%.

As for `CN(C)CC/C=C1\c2ccccc2Sc2ccc(Cl)cc21`, the growth was 48%.

For `O=C(COc1ccc(Cl)cc1)N1CCN(Cc2ccc3c(c2)OCO3)CC1`, the growth was 91%.

`COc1cc(NS(=O)(=O)c2ccc(N)cc2)ncn1`: the growth was 93.8%.

In the case of `COC(OC)C1(c2ccccc2)NC(=O)NC1=O` (stereo not drawn), the growth was 101%.

Regarding `CC(=O)Nc1ccc(OC(=O)c2ccccc2O)cc1`, the growth was 102%.

Take `COc1cccc(C2CC(c3cc(OC)c(OC)c(OC)c3)=NN2)c1` (stereo not drawn): the growth is 91.8%.

On to `COc1cc(C(=O)N2CCN(C(=O)c3cc(OC)c(OCc4ccccc4)cc3N)CC2)c(N)cc1OCc1ccccc1`, for which the growth is 111%.

With `COc1cc2c(cc1OCCCCC(=O)Nc1ccc(-c3nc4ccccc4s3)cc1)N=C[C@@H]1CCCN1C2=O`, the growth was 15.3%.

Regarding `C=C1C(=O)O[C@H]2[C@H]1CC/C(COC(=O)c1cccc3ccccc13)=C\CC[C@@]1(C)O[C@@H]21`, the growth is -55.3% (active).

On to `COc1ccccc1S(=O)(=O)Nc1ccc2c3c(cc(-c4ccoc4)nc13)C(=O)N2C`, for which the growth was 82.3%.

In the case of `C=C1c2c(Cl)ccc(O)c2C(O)=C2C(=O)[C@]3(O)C(O)=C(C(N)=O)C(=O)[C@@H](N(C)C)[C@@H]3[C@@H](O)[C@H]12`, the growth is 10.8%.

As for `CN1C(=O)C2(SCC(C(=O)NCC(=O)OC(C)(C)C)N2C(=O)C2CCCCC2)c2ccccc21` (stereo not drawn), the growth is 99.2%.

With `COc1ccc(/C=C/C(=O)c2ccc(-n3cc(CN4CCN(c5cc6c(cc5F)c(=O)c(C(=O)O)cn6C5CC5)CC4)nn3)cc2)cc1OC`, the growth was 14.9%.

For `O=C(Nc1ccc(Cl)c(Cl)c1)Nc1ccc(Cl)c([N+](=O)[O-])c1`, the growth is 6.3% (active).

Regarding `Cc1cc[n+](CCCC[n+]2ccc(C)cc2)cc1`, the growth is 97.4%.

For `Cc1cn(C2CC(F)C(CO)O2)c(=O)[nH]c1=O` (stereo not drawn), the growth was 94.8%.

Turning to `COc1cc2ncnc(Oc3ccc(NC(=O)Nc4ccc(C5(C#N)CCCC5)cc4)c4ccccc34)c2cc1OC`, the growth was 21.3%.

Consider `COC(=O)Nc1nc2ccc(Sc3ccccc3)cc2[nH]1`, for which the growth was 44.6%.

Another experiment concerns UO-31 renal. The description is as above. The settings on record: 10 µM unless noted.
On to `Cc1ccc2c(C3C(C#N)=C(N)Oc4cc5ccccc5cc43)cc(=O)oc2c1` (stereo not drawn), for which the growth was 47.3%.

For `Oc1ccc(Cl)cc1Sc1cc(Cl)ccc1O`, the growth was 74.6%.

On to `CCc1cccc(-c2ccccc2)c1`, for which the growth is 87.8%.

For the compound `CCCCNc1cc(C(=O)O)cc(S(N)(=O)=O)c1Oc1ccccc1`, the growth is 85.4%.

Turning to `CC(C)Cn1cnc2c3ccccc3nc(NCn3nc(-c4cc(Cl)cc(Cl)c4Cl)oc3=S)c21`, the growth is 64.8%.

Turning to `Clc1ccc2c(c1)nnn1c3ncccc3c(Br)c21`, the growth is 58.9%.

For the compound `Cc1ccc(-c2nc3c(N=Nc4ccc(S(N)(=O)=O)cc4)c(N)nn3c(N)c2C#N)cc1`, the growth was 69%.

For `O=C(C[n+]1ccccc1Cl)c1ccc2c(c1)CCCC2`, the growth was 93.6%.

In the case of `COc1ccc(C2CC(c3cc(Cl)c(C)cc3OC)=NN2c2ccc(S(N)(=O)=O)cc2)cc1OC` (stereo not drawn), the growth is 59.1%.

`CCN(CC)c1ccc(C2CC(c3cc(OC)c(OC)c(OC)c3)=NN2)cc1` (stereo not drawn): the growth was 36.5%.

For `COC(=O)CCCNS(=O)(=O)c1cc(C(=O)Nc2ccc(NC(=O)c3cc(S(=O)(=O)NCCCC(=O)OC)c(O)c(O)c3O)cc2)c(O)c(O)c1O`, the growth is 82.9%.

On to `CC(NCCC(c1ccccc1)c1ccccc1)c1ccccc1` (stereo not drawn), for which the growth is 32.6%.

With `CC/C(=C(\CC)c1ccc(OCCN(CC)CC)cc1)c1ccc(OCCN(CC)CC)cc1`, the growth is 24.4%.

On to `Cc1ccc(N(CC2=NCCN2)c2cccc(O)c2)cc1`, for which the growth is 79.7%.

With `COc1ccc(C[C@H](N)C(=O)N[C@@H]2[C@@H](CO)OC(n3cnc4c(N(C)C)ncnc43)[C@@H]2O)cc1` (stereo partly drawn), the growth is 16.2%.

For `CC1=C2C(=C[C@@](C)(CO)[C@@H]2OC(=O)N(C)CCN(C)C(=O)OC(C)(C)C)C(=O)[C@](C)(O)C12CC2`, the growth is -60.4% (active).

For the compound `CC(=O)N1N=C(CCC(=O)c2nc3ccc([N+](=O)[O-])cc3[nH]2)OC1c1ccc(O)cc1` (stereo not drawn), the growth is 80.9%.

`CC1CCc2cc(F)cc3c(=O)c(C(=O)O)cn1c23` (stereo not drawn): the growth was 78.5%.

Turning to `OCCOCC(F)(F)F`, the growth was 94.1%.

For `O=C(O)c1cn(C2CC2)c2cc(N3CCN(C(=O)CSc4nc(NS(=O)(=O)c5ccccc5)cc(=O)[nH]4)CC3)c(F)cc2c1=O`, the growth is 82%.

As for `c1coc(CSc2ncnc3nc[nH]c23)c1`, the growth was 86.5%.

For `CN(C)CC/C=C1\c2ccccc2Sc2ccc(Cl)cc21`, the growth was 41.3%.

`O=C(COc1ccc(Cl)cc1)N1CCN(Cc2ccc3c(c2)OCO3)CC1`: the growth is 61.5%.

On to `COc1cc(NS(=O)(=O)c2ccc(N)cc2)ncn1`, for which the growth was 86.2%.

In the case of `COC(OC)C1(c2ccccc2)NC(=O)NC1=O` (stereo not drawn), the growth is 101%.

On to `CC(=O)Nc1ccc(OC(=O)c2ccccc2O)cc1`, for which the growth is 88.7%.

With `COc1cccc(C2CC(c3cc(OC)c(OC)c(OC)c3)=NN2)c1` (stereo not drawn), the growth was 94.9%.

For the compound `COc1cc(C(=O)N2CCN(C(=O)c3cc(OC)c(OCc4ccccc4)cc3N)CC2)c(N)cc1OCc1ccccc1`, the growth was 98.3%.

Regarding `COc1cc2c(cc1OCCCCC(=O)Nc1ccc(-c3nc4ccccc4s3)cc1)N=C[C@@H]1CCCN1C2=O`, the growth was -31.6% (active).

For the compound `C=C1C(=O)O[C@H]2[C@H]1CC/C(COC(=O)c1cccc3ccccc13)=C\CC[C@@]1(C)O[C@@H]21`, the growth was -100% (active).

As for `COc1ccccc1S(=O)(=O)Nc1ccc2c3c(cc(-c4ccoc4)nc13)C(=O)N2C`, the growth was 39.9%.

Take `C=C1c2c(Cl)ccc(O)c2C(O)=C2C(=O)[C@]3(O)C(O)=C(C(N)=O)C(=O)[C@@H](N(C)C)[C@@H]3[C@@H](O)[C@H]12`: the growth is 4.78% (active).

As to `CN1C(=O)C2(SCC(C(=O)NCC(=O)OC(C)(C)C)N2C(=O)C2CCCCC2)c2ccccc21` (stereo not drawn), the growth was 84%.

For `COc1ccc(/C=C/C(=O)c2ccc(-n3cc(CN4CCN(c5cc6c(cc5F)c(=O)c(C(=O)O)cn6C5CC5)CC4)nn3)cc2)cc1OC`, the growth was 43.5%.

Consider `O=C(Nc1ccc(Cl)c(Cl)c1)Nc1ccc(Cl)c([N+](=O)[O-])c1`, for which the growth was 0.279% (active).

As to `Cc1cc[n+](CCCC[n+]2ccc(C)cc2)cc1`, the growth is 96%.

As to `Cc1cn(C2CC(F)C(CO)O2)c(=O)[nH]c1=O` (stereo not drawn), the growth was 77.6%.

Regarding `COc1cc2ncnc(Oc3ccc(NC(=O)Nc4ccc(C5(C#N)CCCC5)cc4)c4ccccc34)c2cc1OC`, the growth is 55.8%.

With `COC(=O)Nc1nc2ccc(Sc3ccccc3)cc2[nH]1`, the growth is 34.6%.

For the origin of these results see PubChem BioAssay (NCI).
